# About 4,000 (25%) of roughly 16,000 compounds were called active. Inconclusive results (about 26%) are left out. The call rests on the fitted dose curve; in most records, active means well fitted curve in the direction sought with a large enough effect; inconclusive means small, poorly fitted or top-dose-only effect, or effect the other way; inactive means no such curve, though single readings can be large or run the other way. These entries were drawn from the full list.
# Target: Cytochrome P450 2C9 (Homo sapiens) (UniProt P11712)
# Assay: Cytochrome panel assay with activity outcomes
# Settings: recombinant CYP, pro-luciferin dealkylation, luminescence, p450-cyp2c9; series mostly up to 57.1 µM
# Method: The P450 gene superfamily is involved in the metabolism and clearance of xenobiotics. This assay used various human CYP P450 isozymes to measure the dealkylation of various pro-luciferin substrates to luciferin. The luciferin is then measured by luminescence after the addition of a luciferase detection reagent. Pro-luciferin substrate concentration in the assay was equal to its KM for its CYP P450 isozyme. Inhibitors and some substrates limit the production of luciferin, and decrease measured luminescence.
# NCGC Assay Protocol Summary:
# 1, Reagent, 2 uL, Isozyme and Pro-Luciferin
# 2, Library compounds, 23 nl, 40 uM to 0.24 nM dilution series
# 3, Controls, 23 nl, Isozyme specific inhibitor
# 4, Reagent, 2 uL, NADPH regeneration solution
# 5, Incubation time, 60 min, Isozyme specific temperature
# 6, Reagent, 4ul, Detection reagent
# 7, Incubation time, 20 min, Isozyme specific temperature
# 8, Detection, 1 sec, ViewLux luminescent read
# The luciferase-based P450-GloTM Screening Systems were obtained from Promega (Madison, WI) for CYP 1A2 (V9770), CYP 2C9 (V9790), CYP2 C19 (V9880), CYP 2D6 (V9890), and CYP 3A4 Luciferin-PPXE (V9910) and were adapted for 1,536-well microplates and an automated protocol. The control compounds furafylline for 1A2 (F124), sulfaphenazole for CYP 2C9 (S0758), ketoconazole for CYP 2C19 (K1003), quinidine for 2D6 (Q3625), and ketoconazole for 3A4 (K1003) were purchased from Sigma Aldrich (St. Louis, MO). Recombinant P450 enzymes were obtained from baculovirus constructs expressed in insect cells (BD/Gentest).
# Medium-binding white solid Kalypsys plates used. Mixtures kept on ice. 1A2: 10 nM 1A2, 100 uM Luc-ME, 100 mM KPO4; 2C9: 10 nM 2C9, 100 uM Luc-H, 25 mM KPO4; 2C19: 5 nM 2C19, 10 uM Luc-H EGE, 50 mM KPO4; 2D6: 5 nM 2D6, 30 uM Luc-ME EGE, 100 mM KPO4; 3A4: 10 nM, 25 uM Luc-PPXE. All amounts are reflected in their final concentration, working concentration is 2x.
# NADPH regeneration solution: 1.3 mM NADP+, 3.3 mM glucose-6-phosphate, 3.3 mM MgCl2, 0.4 U/mL glucose-6-phosphate dehydrogenase for all isozymes, 200 mM KPO4 for 3A4. Mixture prepared at RT but kept on ice during automated run.
# RT incubation in auxilliary plate hotel for 1A2, 2D6, and 3A4; 37C for 2C9 and 2C19.
# Keywords: P450, CYP1A2, CYP2C19, CYP2C9, CYP2D6, CYP3A4, Luciferase, MLSMR, MLSCN, NIH Roadmap, qHTS, NCGC
# On the % scale 0 is the no-effect control and ±100 the full control effect.
# Sequence of Cytochrome P450 2C9 (Homo sapiens) (P11712 whole entry, looked up): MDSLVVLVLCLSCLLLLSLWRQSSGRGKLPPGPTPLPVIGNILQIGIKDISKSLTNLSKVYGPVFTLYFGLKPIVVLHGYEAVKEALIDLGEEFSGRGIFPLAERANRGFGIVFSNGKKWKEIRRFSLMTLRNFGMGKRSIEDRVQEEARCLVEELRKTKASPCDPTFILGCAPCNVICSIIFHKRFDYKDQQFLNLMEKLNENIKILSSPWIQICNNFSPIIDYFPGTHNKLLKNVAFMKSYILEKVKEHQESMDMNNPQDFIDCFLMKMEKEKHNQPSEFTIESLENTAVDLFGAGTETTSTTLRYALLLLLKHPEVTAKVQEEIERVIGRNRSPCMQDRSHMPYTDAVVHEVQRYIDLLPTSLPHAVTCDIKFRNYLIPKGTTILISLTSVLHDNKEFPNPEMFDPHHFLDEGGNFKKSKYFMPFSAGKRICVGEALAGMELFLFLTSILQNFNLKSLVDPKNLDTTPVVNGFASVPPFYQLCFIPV
SMILES,"activity, negative = inhibition",AC50
CCCCn1c(N)c(C(=O)NCc2cccs2)c2nc3ccccc3nc21,,14.1 µM (active)
CCCCn1c(O)c(C(CC)=NCc2ccc(F)cc2)c(=O)[nH]c1=O,,3.55 µM (active)
O=C(O)[C@@H]1[C@H](C(=O)O)[C@]2(Cl)C(Cl)=C(Cl)[C@@]1(Cl)C2(Cl)Cl,-24.4% [at 11.4 µM] (inactive),
COc1cc(CCN)c(OC)c(OC)c1,-1.31% [at 11.4 µM] (inactive),
N=C(N)c1ccc(-c2ccc(-c3ccc(C(=N)N)cc3)o2)cc1,19.5% [at 11.4 µM] (inactive),
O=C(CNS(=O)(=O)c1ccc(Br)s1)N1CCC2(CC1)OCCO2,,11.2 µM (active)
C[C@@H](C(=O)OC1C[C@H]2CC[C@@H](C1)N2C)c1ccc(Br)cc1 (stereo partly specified),inactive,
CC[C@H](CO)NC(=O)[C@@H]1C=C2c3cccc4c3c(cn4C)C[C@@H]2N(C)C1,inactive,
C[N+]12CCC(CC1)[C@@H](OC(=O)C(O)(c1ccccc1)c1ccccc1)C2,inactive,
Cc1ccccc1-n1c(O)c(C=Nc2ccc(N(C)C)cc2)c(=O)[nH]c1=O,inactive,
N=C(N)n1cc(/C=N\N=C(N)N)cn1,5.35% [at 11.4 µM] (inactive),
c1ccc2cc(CC3=NCCN3)ccc2c1,inactive,
Cc1ccc(S(=O)ON2CCC(C(=O)O)(c3ccccc3)CC2)cc1 (stereo unspecified),4.74% [at 11.4 µM] (inactive),
Cc1sc2ccccc2c1CC1=NCCN1,inactive,
COC(=O)[C@@]1(Cc2ccc(F)cc2)[C@H]2c3cc(C(=O)N(C)C)[nH]c3C[C@H]2CN1C(=O)c1ccccc1,,10 µM (active)
Cc1nc2ccccc2cc1C[N+]12CN3CN(CN(C3)C1)C2,18.3% [at 11.4 µM] (inactive),
CNC(=O)Oc1ccc2c(c1)[C@@]1(C)CCN(C)[C@@H]1N2C,inactive,
C[C@H](Br)CN(C[C@H](C)Br)c1ccc2c(c1)Cc1ccccc1-2,,3.16 µM (active)
C=CCN1CC[C@@]23c4c5ccc(O)c4O[C@H]2/C(=N\N=C2/CC[C@@]4(O)[C@H]6Cc7ccc(O)c8c7[C@@]4(CCN6CC=C)[C@@H]2O8)CC[C@]3(O)[C@@H]1C5,inactive,
C[C@@H](N)Cn1ccc2cc(F)c(Cl)cc21,,3.98 µM (active)
CCn1cc(C(=O)O)c(=O)c2cc3c(cc21)OCO3,inactive,
CO[C@@H](C)[C@](O)(C(=O)OCC1=CCN2CC[C@@H](O)[C@H]12)C(C)C,inactive,
C[N+](C)(C)[C@H](Cc1c[nH]c(=S)[nH]1)C(=O)O,11.9% [at 11.4 µM] (inactive),
Oc1ccc2c3c1O[C@H]1c4c(c5ccccc5n4Cc4ccccc4)C[C@]4(O)[C@H](C2)N(CC2CC2)CC[C@@]314,inactive,
NCCc1c[nH]c2ccc(C(N)=O)cc12,inactive,
C[C@]1(C(=O)O)[C@@H]2CC[C@@H](O2)[C@@]1(C)C(=O)O,inactive,

# From PubChem BioAssay AID1851 (National Center for Advancing Translational Sciences (NCATS), 2009)
